# p53ts 39C kill: cytotoxicity in p53ts cells at nonpermissive temperature | H1299-p53A138V viability at 39C, ATP luminescence, 24 h | AID 902 | Potency, µM (series often up to 46.1 µM), for inactives: top-dose activity change, negative = cell killing, usual class: cytotoxic | hit rate 1.5% among 130,000; further: on the % scale 0 is the no-effect control and ±100 the full control effect; nearly all actives have a fitted effect of over 55% in size
# p53ts 32C kill: p53ts cell cytotoxicity, permissive temperature; Potency, µM (titrated, usually from 46.1 µM), inactives show top-dose activity change, negative = cytotoxicity, actives largely listed as cytotoxic; H1299-p53A138V at 32C, ATP luminescence viability, 24 h; AID 924; hit rate 0.93% among 130,000;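 further: 0% = DMSO and -100% = full killing by reference compound; nearly all actives have a fitted effect of over 55% in size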
#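 H1299-p53 A138V cells (temperature-sensitive p53) exposed 24 h to up to 46 uM compound at 32C, where p53 is wild-type in conformation. Viability read as ATP luminescence and normalised to DMSO and 100 uM tamoxifen. AC50 fitted with the Hill equation.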
# Peg3 imprint: genomic imprint erasure induction. mouse ES Peg3-LacZ reporter, beta-gal luminescence, 40 h. Potency, µM (highest dose often 60.7 µM), for the others: at the highest dose activity change, positive = activation, actives largely listed as activators. hit rate 0.02% among 110,000
#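 Readout: BetaGlo luminescence (5 min, room temp) for LacZ from the normally silent maternal Peg3 allele in female Peg3LacZ-Neo ES cells. Cells 300/well, 40 h, 37C, 5% CO2. Data normalized per plate to negative controls.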
# IkB signaling: inhibitors of IkB signaling in ABC-DLBCL cells | ABC-DLBCL IkBa-CBG/CBR dual luciferase ratio, 4 h; response scale: scaled: untreated 0%, proteasome inhibitor 100% | Potency, µM (series often up to 57.1 µM), for the others: top-dose IkBa stabilization activation | hit rate 0.04% among 110,000 | AID 445; active means well fitted curve in the direction sought with a large enough effect in the signal ratio, not every such curve was filed as active; inconclusive means small, poorly fitted or top-dose-only effect, or a change in a side signal; the % refers to the signal ratio;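 further: the direction sought is a rising ratio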
#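 Curves were fitted separately to fusion (green), unfused (red) and ratio luminescence, then classed by r2, magnitude and activity. Cells: OCI-Ly3, 4 h compound plus doxycycline at 37C; 10 uM MG-132 defined full response.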
# Starred values were filed as active, the others as inactive; ? = inconclusive; / = no result given; ! = not confirmed by another sample; [ ] = dose if it differs, or a comment. Only some compounds are listed: those with a hit (about 1.8% of all), similar ones and a draw of the others. Unless noted, the call rests on the fitted dose curve; in most records, active means well fitted curve in the direction sought with a large enough effect; inconclusive means small, poorly fitted or top-dose-only effect, or another doubt; inactive means no such curve, though single readings can be large; an effect the other way counts as inactive or inconclusive. Potency means the concentration at half of the fitted maximal effect.
SMILES,p53ts 39C kill,p53ts 32C kill,Peg3 imprint,IkB signaling
CCCCNC(=O)CCC(=O)NNc1nc2ccccc2c2nc(C)nn12,-4%,2%,-7%[10.9 µM],-1%
CCOC(=O)c1ccc(-c2ccc(/C=C(\C#N)c3nc4ccc(C)cc4[nH]3)o2)cc1,3.2µM*,?,-41%[10.9 µM],?
CCOC(=O)OCC1C=C[C@H](c2cc(-c3ccccc3)ccc2O)C(c2ccc(C(C)=O)cc2)O1 (stereo partly drawn),-9%[9.22 µM],12%[9.22 µM],/,/
CC(C)Cn1c(=O)c2sccc2n2c(CCCC(=O)NCc3ccccc3Cl)nnc12,-2%,-6%,8%[10.9 µM],-1%
CN(Cc1ccccc1)C(=O)c1cccc(NC(=O)c2nsc3ccccc23)c1,10µM*,?,-20%[10.9 µM],2%
COC(=O)c1cc2oc3ccccc3c2n1CC(=O)Nc1ccc(Cl)cc1F,10µM*,-2%,6%[10.9 µM],10%
CCOC(=O)CSc1nc2ccc(NC(=O)c3ccc(C)cc3)cc2s1,10µM*,13µM*,14%[10.9 µM],?
COc1cccc(CNc2cc(C)nc3nc(-c4ccc(C)cc4)nn23)c1,7.9µM*,?,-14%[10.9 µM],?
Cc1ccc(OC2C(O)COC2/C=C/C#Cc2ccc(C(C)(C)C)cc2)cc1 (stereo not drawn),2%[9.22 µM],5%[9.22 µM],/,/
CCOc1ccc(CNC(=O)c2ccc(NC(=O)c3nsc4ccccc34)cc2)cc1,-28%,-26%,-10%[10.9 µM],?
CCOC(=O)C1CCCN(c2ncnc3c2cnn3-c2cccc(C)c2)C1 (stereo not drawn),-12%,-15%,-90%,1%
CCCc1nc2ccccc2c(=O)n1/N=C/c1ccc(O)cc1O,-5%,6%,-12%,-3%
O=C1c2ccccc2C(=O)c2c1ccc(N1C(=O)c3ccccc3C1=O)c2-c1c(N2C(=O)c3ccccc3C2=O)ccc2c1C(=O)c1ccccc1C2=O,/,/,/,0%[11.4 µM]
Cc1nn(C(C)C(=O)N2CCCCC2)c(=O)c2c1sc1ccccc12 (stereo not drawn),2%,5%,/,/
COCCCNC(=O)CCCn1c(=O)c2ccccc2n(CC(=O)Nc2ccc(C)cc2Cl)c1=O,25%,11%,-5%[10.9 µM],5%
C=CCc1ccccc1OCC(O)CN1CCN(C(=O)OCC)CC1 (stereo not drawn),8%,-6%,-14%,0%
CCN(CCNC(=O)C1CCN(Cc2nc(-c3ccc(Cl)cc3)oc2C)CC1)c1ccccc1,?,25µM*,-28%,?
COc1ccc(CNc2ncnc3c2cnn3-c2ccc(C)c(C)c2)cc1,-25%,-4%,-12%[10.9 µM],-1%
Cc1cccc(NS(=O)(=O)c2ccc3[nH]c4c(c3c2)CCCCCC4)c1,?,0%,16%[10.9 µM],?
Nc1nnc(C(=O)c2ccccc2N)s1,?,16µM*,-3%,4%
CC(C)(C)c1ccc(C(=O)Nc2nnc3n2CCS3)cc1,13µM*,?,-20%[10.9 µM],?
C[C@@H]1OC2C3=C(C(=O)[C@H]4O[C@@H]4[C@H]3O)[C@@H]1[C@H]1[C@H](C)OC=C3[C@H](O)[C@H]4O[C@H]4/C(=N\OCc4ccccc4)[C@@]321,4µM*,13%[9.22 µM],/,/
COc1cccc(N2CCN(C(=O)CCCn3c(=O)[nH]c4ccc(Br)cc4c3=O)CC2)c1,-17%,13µM*,-14%[10.9 µM],?
CCc1ccc(OCC(=O)Nc2ccc3c(c2)c2ccccc2n3CC)c(Br)c1,13µM*,-12%,-12%[10.9 µM],-7%
Cc1ccc2nc(-c3cccc(N)c3)[nH]c2c1,11µM*,14µM*,/,/
SMILES,p53ts 39C kill,p53ts 32C kill,Peg3 imprint,IkB signaling
Cc1ccc(S(=O)(=O)Nc2cccc(-c3ccc(N4CCC(C)CC4)nn3)c2)s1,4µM*,13µM*,-10%[10.9 µM],?
CC[C@]1(O)C[C@H]2CN(CCc3c([nH]c4ccccc34)[C@](C(=O)OC)(c3cc4c(cc3OC)N(C=O)[C@H]3[C@@](O)(C(=O)OC)[C@H](OC(C)=O)[C@@]5(CC)C=CCN6CC[C@]43[C@H]65)C2)C1,32µM*,?,/,?
CC1(C)C(=O)NC2=C1C(=O)C(=O)c1ccccc12,1µM*,1.3µM*,-68%,?
N[C@@H](CSS(=O)(=O)O)C(=O)O,-10%,-8%,-1%,1%
CCCS(=O)(=O)c1ncc(Cl)c(C(=O)N2CCN(c3ccc(OC)cc3)CC2)n1,13µM*,?,-37%[10.9 µM],?
COc1ccc(-c2coc3cc(O)cc(O)c3c2=O)cc1,?,?,-59%,-2%[11.4 µM]
CCN(Cc1nc(-c2ccc(OC)cc2)oc1C)S(=O)(=O)c1ccc(C)cc1,-24%,-6%,-12%[10.9 µM],?
Cc1ccc(-n2ncc3c(N4CCN(Cc5ccccc5)CC4)ncnc32)cc1C,32µM*,20µM*,-13%[10.9 µM],?
COc1cc(-c2ccc(N=Nc3ccc4c(S(=O)(=O)O)cc(S(=O)(=O)O)c(N)c4c3O)c(OC)c2)ccc1N=Nc1ccc2c(S(=O)(=O)O)cc(S(=O)(=O)O)c(N)c2c1O,10µM*!,?,-43%,?
C[C@H]1C[C@@H]2[C@H]3CCC4=CC(=O)C=C[C@@]4(C)[C@]3(Cl)[C@@H](Cl)C[C@]2(C)[C@]1(O)C(=O)COP(=O)(O)O,/,/,/,7%[11.4 µM]
CCOC(=O)c1ccc(OCC(=O)c2ccc(O)cc2O)cc1,13µM*,13µM*,-58%,0%
CCCCC(Sc1nc2cc3c(cc2c(=O)n1CCCC(=O)NCc1ccc(OC)cc1)OCO3)C(=O)OCC (stereo not drawn),-9%,5%,-27%[10.9 µM],2%
Cc1ccc(C(=O)Nc2nnc(SCC(=O)N3CCCc4ccccc43)s2)cc1,0.56µM*,/,/,/
COc1cccc(NC(=O)CSc2nnc(-c3cccc(OC)c3)o2)c1,10µM*,13µM*,-42%[10.9 µM],?
COc1ccc(C2/C=C\[C@H](O[Si](C)(C)C(C)(C)C)[C@H](C(C)C)CC(=O)N2Cc2ccccc2)cc1 (stereo partly drawn),/,/,-11%,/
CCC(Sc1ncc(S(=O)(=O)c2ccc(C)cc2)c(=O)[nH]1)C(=O)Nc1cc(C)ccc1C (stereo not drawn),-23%,15%,9%[10.9 µM],1%
Cc1nc(Nc2nc3ccccc3o2)nc2c1CCC2,16µM*,13µM*,-90%,13%
CC(C)(C)CNCCO,2%[9.22 µM],3%[9.22 µM],-1%[10.9 µM],1%[11.4 µM]
CCCCN(CCCC)S(=O)(=O)c1ccc(C(=O)Nc2nnc(COC)o2)cc1,10µM*,-13%,-23%,-1%
COc1ccc(-c2oc3ncn4nc(COc5ccc(Cl)cc5)nc4c3c2-c2ccc(OC)cc2)cc1,14%,-3%,-3%[10.9 µM],-1%
Cc1cc(C)cc(NC(=O)CCc2c(C)nc3c(c2C)c(=O)n(C)c(=O)n3C)c1,2%,4%,21%[10.9 µM],?
CCS(=O)(=O)c1ncc(Cl)c(C(=O)N(Cc2ccccc2)Cc2ccco2)n1,4µM*,18µM*,-48%[10.9 µM],?
CCC(CC)C(=O)Nc1nnc(SCc2cc(=O)c3ccccc3[nH]2)s1,-7%,7%,-19%[10.9 µM],0%

# Screening results deposited in PubChem BioAssay by National Center for Advancing Translational Sciences (NCATS).
